Results: PubChem BioAssay (NCI)
Compounds without any hit were thinned out: in the full panel of roughly 83,000, 20% have a hit.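 96-well plates, one dose, 48 hours. Percent growth reported; active if below 10.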 Unmarked numbers belong to inactive results. The source made the active and inactive calls.

Assays:
Experiment in all cases: NCI-60 one-dose screen, 48 h (100 = growth as untreated, 0 = no growth, -100 = all killed)
Details in all cases: 10 µM
HT29 colon = system: HT29 colon
SNB-75 CNS = system: SNB-75 CNS
SNB-19 CNS = system: SNB-19 CNS
U251 CNS = system: U251 CNS
PC-3 prostate = system: PC-3 prostate
SK-MEL-5 melanoma = system: SK-MEL-5 melanoma
UACC-62 melanoma = system: UACC-62 melanoma
LOX IMVI melanoma = system: LOX IMVI melanoma
SK-MEL-28 melanoma = system: SK-MEL-28 melanoma
SK-MEL-2 melanoma = system: SK-MEL-2 melanoma
SN12C renal = system: SN12C renal
UO-31 renal = system: UO-31 renal
TK-10 renal = system: TK-10 renal
ACHN renal = system: ACHN renal
CAKI-1 renal = system: CAKI-1 renal
A498 renal = system: A498 renal
CCRF-CEM leukemia = system: CCRF-CEM leukemia
MOLT-4 leukemia = system: MOLT-4 leukemia
SR leukemia = system: SR leukemia

Row | SMILES | growth (HT29 colon) | growth (SNB-75 CNS) | growth (SNB-19 CNS) | growth (U251 CNS) | growth (PC-3 prostate) | growth (SK-MEL-5 melanoma) | growth (UACC-62 melanoma) | growth (LOX IMVI melanoma) | growth (SK-MEL-28 melanoma) | growth (SK-MEL-2 melanoma) | growth (SN12C renal) | growth (UO-31 renal) | growth (TK-10 renal) | growth (ACHN renal) | growth (CAKI-1 renal) | growth (A498 renal) | growth (CCRF-CEM leukemia) | growth (MOLT-4 leukemia) | growth (SR leukemia)
1 | O=[N+]([O-])c1ccc(Oc2cc(Cl)c(Cl)cc2Cl)c(C(F)(F)F)c1 | 105% | 89.4% | 111% | 97.9% | 92.1% | 96% | 97% | 99.2% | 101% | 94.3% | 103% | 80.2% | 115% | 96.8% | 92.3% | 90.5% | 93.5% | 87.5% | 100%
2 | O=c1cc(-c2ccccc2)[nH]n1-c1nc2ccccc2[nH]1 | 87.1% | 64.4% | 53.1% | 31.7% | 56.6% | 34.1% | 36.5% | 27.8% | 74.1% | 68.5% | 49.5% | 38.4% | 63.1% | 37.2% | 45.9% | 1.96% (active) | 11.9% | -18.6% (active) | 39.3%
3 | c1ccc2c(-c3nc(N4CCOCC4)c4c5c(sc4n3)CCCCCC5)cccc2c1 | 101% | 85.2% | 104% | 91% | 95% | 94% | 96.6% | 105% | 105% | 104% | 99.5% | 101% | 116% | 100% | 99.2% | 102% | 96.9% | 97.2% | 94.8%
4 | Cc1nc2c(c(=O)[nH]1)OCN(Cc1ccccc1)C2 | 105% | 89.6% | 97.2% | 108% | 89.1% | 102% | 105% | 101% | 105% | 130% | 104% | 79.3% | 119% | 104% | 103% | 75.5% | 90.5% | 95.9% | 93.6%
5 | Cc1cccc(C)c1NC(=O)c1sc2nc3c(cc2c1N)C(=O)CCC3 | 85.6% | 82.6% | 66.5% | 85.6% | 70.2% | 57.7% | 67.4% | 91.3% | 81.3% | 69.7% | 90.1% | 79.5% | 88.7% | 89.6% | 52% | -8.11% (active) | 66.5% | 96.2% | 69.1%
6 | CN(C)C=Nc1cc(Cl)ccc1Cl | 100% | 89.8% | 95.3% | 115% | 99.8% | 101% | 99.1% | 102% | 102% | 97% | 97.7% | 100% | 116% | 109% | 96.5% | 105% | 97.4% | 108% | 108%
7 | Cc1cc(C)c2c(n1)sc1c(Nc3ccc(Cl)cc3)ncnc12 | 27.5% | 32.7% | 10.4% | 22.5% | 49.2% | 32.7% | -11% (active) | -16.9% (active) | 55.3% | 82.8% | -20.9% (active) | -19.8% (active) | 47.7% | 1.33% (active) | 12.1% | -9.23% (active) | 4.05% (active) | -6.2% (active) | 3.86% (active)
8 | C#Cc1ccc(-n2c(/C=C/c3cc(OC)cc(OC)c3)nc3ncccc3c2=O)cc1 | 100% | 55% | 98% | 72% | 68.5% | 60.7% | 85.8% | 76.2% | 96.7% | 53.7% | 81.8% | 87.6% | 81.6% | 67.1% | 95.8% | 91.9% | 69% | 58.3% | 44.8%
9 | Nc1ccc2c(c1)C1(CCC2)NC(=O)NC1=O (configuration not stated) | 104% | 90.2% | 96.6% | 91.5% | 92% | 98.6% | 106% | 97.7% | 113% | 99.7% | 97.3% | 93.3% | 109% | 101% | 95.7% | 101% | 96.9% | 98.8% | 89.7%
10 | CSCCCNC(=O)c1ccc2c(c1)/C(=C/c1[nH]c(C)cc1C)C(=O)N2 | 31.2% | -1.79% (active) | 60.7% | 43.6% | 11.4% | 30.5% | 15.6% | 32.5% | 17.6% | -27.6% (active) | 22% | 9.33% (active) | 29.4% | 0.349% (active) | 9.54% (active) | -25.9% (active) | 52.2% | 29.1% | 10.7%
11 | COc1cc(Cl)cc(-c2nn(-c3cccc(NC(=O)c4ccc(Cl)c(Cl)c4)c3)cc2-c2ccncc2)c1 | 56.4% | 50.6% | 71.6% | 64.1% | 34% | 78.5% | 75.4% | 72.8% | 87.7% | 78.4% | 69.6% | 43.5% | 104% | 63.9% | 63.6% | -0.943% (active) | 59.2% | 54.9% | 43.6%
12 | COc1ccc2c(c1)O/C(=C\c1ccc([N+](=O)[O-])s1)C2=O | -12.3% (active) | 55.5% | 67.3% | 14.7% | 14% | 60% | 30.6% | 15.7% | 81.4% | 55.3% | 41.6% | 24% | 42.5% | 25.4% | 44.2% | 85.1% | 10.1% | 10.7% | 12.1%
13 | CCC(=O)N1C/C(=C/c2ccc(Cl)cc2)C(=O)/C(=C/c2ccc(Cl)cc2)C1 | -72.8% (active) | 20% | -19.3% (active) | -80.1% (active) | -44.1% (active) | -64.1% (active) | -74.8% (active) | -85.7% (active) | -74.2% (active) | -21.5% (active) | -26.1% (active) | -94% (active) | -30.6% (active) | -50.7% (active) | -20.7% (active) | -26.7% (active) | -11.1% (active) | -8.59% (active) | -27.9% (active)
14 | COc1cc(NC(=O)CCSc2nc3ccc(Cl)cc3c(=O)n2Cc2ccccc2)cc(OC)c1OC | 76.2% | 36.6% | 92.1% | 70.2% | 43.4% | 74.8% | 53.4% | 91.1% | 70.7% | 73.7% | 80% | 74.1% | 109% | 45.9% | 63.7% | 33.5% | 78.1% | 60.6% | 66.5%
15 | Nc1c(C(=O)Nc2cccc(Br)c2)sc2nc3c(cc12)C(O)CCC3 (configuration not stated) | 5.13% (active) | 31.2% | 62.2% | 19.3% | 23% | 31.6% | 48.9% | 46.2% | 63.2% | 58.7% | 37.3% | 31.9% | 56.7% | 51.4% | 25.6% | -8.73% (active) | 12.2% | 14% | 3.95% (active)
16 | Fc1cc(C(F)(F)F)ccc1-c1cncnc1NC1CCCCCC1 | 110% | 80.3% | 94.2% | 79.9% | 87.1% | 92.2% | 78.9% | 98.3% | 111% | 98.8% | 89.7% | 79.9% | 113% | 91.5% | 85.5% | 49.6% | 91.2% | 98.1% | 118%
17 | CN(Cc1ccccc1)Cc1ccc([N+](=O)[O-])cc1I | 93.8% | 94.7% | 91.6% | 89.4% | 90.5% | 93.5% | 94.2% | 102% | 97.1% | 95.3% | 99.9% | 88.4% | 106% | 101% | 93% | 81.4% | – | 91.1% | 67.2%
